According to PubChem BioAssay (NCI):
The panel holds about 83,000 compounds, 20% with a hit somewhere; the sample as a whole holds those more often.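 The test compound was applied at a single concentration to cells in 96-well plates for 48 hours, and percent growth was recorded.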 Calls of active or inactive are those of the source. The calls were made as follows: active = growth percent below 10; inactive = the rest.

How the values were obtained:
Test in all cases: NCI-60 one-dose screen, 48 h (100 = growth as untreated, 0 = no growth, -100 = all killed)
Settings in all cases: 10 µM unless noted
NCI-H23 lung = system: NCI-H23 lung
NCI-H226 lung = system: NCI-H226 lung
NCI-H322M lung = system: NCI-H322M lung
HOP-62 NSCLC = system: HOP-62 NSCLC
NCI-H460 lung = system: NCI-H460 lung
HOP-92 NSCLC = system: HOP-92 NSCLC
NCI-H522 lung = system: NCI-H522 lung
A549/ATCC NSCLC = system: A549/ATCC NSCLC
786-0 renal = system: 786-0 renal
COLO 205 colon = system: COLO 205 colon

Measured: growth

O=C(CCCCCCN1CC(=O)N2[C@@H](c3ccc(Cl)cc3)c3[nH]c4ccccc4c3C[C@H]2C1=O)NO
inactive: NCI-H23 lung 71.3% | NCI-H226 lung 90.2% | NCI-H322M lung 70.3% | HOP-62 NSCLC 66.4% | NCI-H460 lung 67.6% | HOP-92 NSCLC 15.3% | NCI-H522 lung 38.2% | A549/ATCC NSCLC 93.6% | 786-0 renal 83.9% | COLO 205 colon 75.3%

CCC(CC)(N(CC(=O)O)CC(=O)O)C(CC)(CC)N(CC(=O)O)CC(=O)O
inactive: NCI-H23 lung 106% | NCI-H226 lung 106% | NCI-H322M lung 122% | HOP-62 NSCLC 103% | NCI-H460 lung 108% | HOP-92 NSCLC 95.6% | A549/ATCC NSCLC 91.3% | 786-0 renal 109% | COLO 205 colon 113%

C=NNc1ccccc1
inactive: NCI-H23 lung 86.5% | NCI-H226 lung 87.5% | NCI-H322M lung 85.7% | HOP-62 NSCLC 101% | NCI-H460 lung 102% | HOP-92 NSCLC 78.1% | NCI-H522 lung 73.7% | A549/ATCC NSCLC 84.3% | 786-0 renal 103% | COLO 205 colon 100%

COc1ccc2[nH]cc(-c3nc(-c4cn(C)c5ccncc45)cs3)c2c1
active: NCI-H460 lung -51% | A549/ATCC NSCLC 6.03%
inactive: NCI-H23 lung 93.9% | NCI-H226 lung 106% | NCI-H322M lung 90.9% | HOP-62 NSCLC 95.4% | HOP-92 NSCLC 98.2% | NCI-H522 lung 65.4% | 786-0 renal 79% | COLO 205 colon 96.2%

NNC(=S)N/N=C/c1ccccn1
inactive: NCI-H23 lung 30.9% | NCI-H226 lung 34.3% | NCI-H322M lung 46.2% | HOP-62 NSCLC 13% | HOP-92 NSCLC 21% | A549/ATCC NSCLC 46.9% | 786-0 renal 24.4% | COLO 205 colon 15%
active: NCI-H460 lung 9.74%

CCN(CC)CCOc1ccc(Nc2ncc3cc(-c4ccc(O)cc4)c(=O)n(C)c3n2)cc1
active: 786-0 renal -76.5%
inactive: NCI-H23 lung 69.8% | NCI-H226 lung 43.8% | NCI-H322M lung 47.7% | HOP-62 NSCLC 49.9% | NCI-H460 lung 78.9% | HOP-92 NSCLC 76.6% | NCI-H522 lung 27.3% | A549/ATCC NSCLC 49% | COLO 205 colon 38.4%

CC[C@H](Nc1nc(N)nc(C)c1C#N)c1nc2cccc(NCCCCCC(=O)NO)c2c(=O)n1-c1ccccc1
inactive: NCI-H23 lung 73.3% | NCI-H226 lung 75% | NCI-H322M lung 75.9% | HOP-62 NSCLC 66.2% | NCI-H460 lung 77% | HOP-92 NSCLC 27.2% | A549/ATCC NSCLC 79.3% | 786-0 renal 27.5% | COLO 205 colon 86.2%

N/C(=N\c1nc2ccccc2s1)NC(=NC1CCCCC1)NC1CCCCC1
inactive: NCI-H23 lung 30.6% | NCI-H226 lung 77.1% | NCI-H322M lung 40.4% | HOP-62 NSCLC 67.7% | NCI-H522 lung 14% | A549/ATCC NSCLC 45.9% | 786-0 renal 25.1%
active: NCI-H460 lung -44.4% | HOP-92 NSCLC -1.22% | COLO 205 colon -44.9%

CCOc1ccc(NC(=O)c2cc(OC)c(OC)c(OC)c2)cc1
inactive: NCI-H23 lung 45.8% | NCI-H226 lung 68.1% | NCI-H322M lung 52.2% | HOP-62 NSCLC 56.2% | NCI-H460 lung 17.1% | HOP-92 NSCLC 44.1% | A549/ATCC NSCLC 46.6% | 786-0 renal 32.3% | COLO 205 colon 11.8%

CC(C(=O)O)n1c(O)c(C=Nc2cccnc2)sc1=S (configuration not stated)
inactive: NCI-H23 lung 99.1% | NCI-H226 lung 85.3% | NCI-H322M lung 93.1% | HOP-62 NSCLC 89.5% | NCI-H460 lung 100% | HOP-92 NSCLC 86% | A549/ATCC NSCLC 92.4% | 786-0 renal 95.5% | COLO 205 colon 107%

N#Cc1c(N2CCOCC2)nc(=S)[nH]c1-c1ccccc1
inactive: NCI-H23 lung 87.6% | NCI-H226 lung 72.5% | NCI-H322M lung 76.4% | HOP-62 NSCLC 51.3% | NCI-H460 lung 68.9% | A549/ATCC NSCLC 85.6% | 786-0 renal 82.9% | COLO 205 colon 77.3%
active: HOP-92 NSCLC -7.41%

O=C1/C(=C/c2ccc(Br)cc2)COc2ccc(O)c(O)c21
active: HOP-62 NSCLC -24.5% | HOP-92 NSCLC -33.4% | NCI-H522 lung -70.4% | 786-0 renal -70.4%
inactive: NCI-H23 lung 18.3% | NCI-H226 lung 71% | NCI-H322M lung 30.7% | NCI-H460 lung 12% | A549/ATCC NSCLC 20.6% | COLO 205 colon 15.4%

COc1cc2c(c(OC)c1OC)C(=O)N[C@@H]1[C@@H](O)[C@@H](O)[C@H](O)C[C@@H]21
inactive: NCI-H23 lung 106% | NCI-H226 lung 102% | NCI-H322M lung 104% | HOP-62 NSCLC 102% | NCI-H460 lung 110% | HOP-92 NSCLC 91.4% | A549/ATCC NSCLC 98.4% | 786-0 renal 94.9% | COLO 205 colon 108%

CCCCC(=O)Nc1ncc(Cc2ccccc2Cl)s1
inactive: NCI-H23 lung 69.4% | NCI-H226 lung 63.4% | NCI-H322M lung 86.8% | HOP-62 NSCLC 42.7% | NCI-H460 lung 51% | HOP-92 NSCLC 51.3% | NCI-H522 lung 19.9% | A549/ATCC NSCLC 40.9% | 786-0 renal 50% | COLO 205 colon 37%

CCN(CC)S(=O)(=O)c1ccc(S(=O)(=O)N2CCC[C@@H](C(=O)N3CCN(C(=O)OC(C)(C)C)CC3)C2)cc1
inactive: NCI-H23 lung 53.6% | NCI-H226 lung 77.9% | NCI-H322M lung 88.5% | HOP-62 NSCLC 66.1% | NCI-H460 lung 73.4% | HOP-92 NSCLC 74.9% | NCI-H522 lung 68.4% | A549/ATCC NSCLC 67.7% | 786-0 renal 92.8% | COLO 205 colon 108%

O=C1NC(=C(Cl)Cl)/C(=N/S(=O)(=O)N2CCCCC2)N1
active: HOP-92 NSCLC -81.8% | 786-0 renal 2.47% | COLO 205 colon -84.5%
inactive: NCI-H23 lung 53.9% | NCI-H226 lung 89.5% | NCI-H322M lung 92.5% | HOP-62 NSCLC 62.1% | NCI-H460 lung 94.2% | A549/ATCC NSCLC 93.4%

CCOC(=O)C1CCN(c2ccc(N3C[C@@H](CNCc4ccc(C(=N)N)cc4)OC3=O)cc2)CC1
inactive: NCI-H23 lung 97.9% | NCI-H226 lung 97.2% | NCI-H322M lung 103% | HOP-62 NSCLC 97.5% | NCI-H460 lung 103% | HOP-92 NSCLC 90.8% | NCI-H522 lung 92.6% | A549/ATCC NSCLC 104% | 786-0 renal 100% | COLO 205 colon 103%

CN1CCN(Cc2ccc(NC(=O)c3cncc(C#Cc4cncc5ncccc45)c3)cc2C(F)(F)F)CC1
inactive: NCI-H23 lung 15% | NCI-H226 lung 12.7% | NCI-H322M lung 18% | HOP-62 NSCLC 10.4% | NCI-H522 lung 19.7% | A549/ATCC NSCLC 17.7% | 786-0 renal 38.3%
active: NCI-H460 lung -47.3% | HOP-92 NSCLC -34.9% | COLO 205 colon -23%

C=CCCC(=O)N1C=CC(=O)[C@H](O)[C@@H]1/C=C/c1ccccc1
inactive: NCI-H23 lung 52.8% [100 µM] | NCI-H226 lung 26.8% [100 µM] | NCI-H322M lung 59% [100 µM] | HOP-62 NSCLC 35.3% [100 µM] | NCI-H460 lung 15.2% [100 µM] | HOP-92 NSCLC 70.6% [100 µM] | A549/ATCC NSCLC 52% [100 µM] | 786-0 renal 14.2% [100 µM] | COLO 205 colon 34% [100 µM]

COc1ccc2c(c1)c(-c1ccc(-c3cn(C)c4ccc(OC)cc34)[nH]1)cn2C
active: HOP-92 NSCLC -7.36% | COLO 205 colon -58.2%
inactive: NCI-H23 lung 34.2% | NCI-H226 lung 58.8% | NCI-H322M lung 71% | HOP-62 NSCLC 83.3% | NCI-H460 lung 30.1% | A549/ATCC NSCLC 28.8% | 786-0 renal 65%

O=C1c2cc3c(cc2-c2c1c1ccc(Cl)cc1c(=O)n2C[C@H](O)CO)OCO3
active: NCI-H23 lung -11.4% | NCI-H226 lung -77.7% | NCI-H322M lung -14.3% | HOP-62 NSCLC -19.8% | NCI-H460 lung -12.1% | HOP-92 NSCLC -11% | NCI-H522 lung -12.7% | A549/ATCC NSCLC -18.6% | 786-0 renal -42.2% | COLO 205 colon -28.1%

CCN(CC)CCOc1nc2c3ccc(Cl)cc3nn2c2ccccc12
inactive: NCI-H23 lung 34.5% | NCI-H226 lung 47.1% | NCI-H322M lung 29.2% | HOP-62 NSCLC 42.3% | NCI-H460 lung 11.4% | A549/ATCC NSCLC 16.3% | 786-0 renal 23.6%
active: HOP-92 NSCLC -3.36% | COLO 205 colon 4.4%

CCN(CC)c1ccc(/C=C\c2cc(C)c3cc(C)ccc3n2)cc1
active: HOP-92 NSCLC -10.9% | 786-0 renal 2.99%
inactive: NCI-H23 lung 30.3% | NCI-H226 lung 59.5% | NCI-H322M lung 83% | HOP-62 NSCLC 45.6% | NCI-H460 lung 16.8% | NCI-H522 lung 28.6% | A549/ATCC NSCLC 31.9% | COLO 205 colon 50%

O=C1Nc2ccc(F)cc2/C1=C\c1nc(-c2ccccc2F)n2ccccc12
inactive: NCI-H23 lung 75.9% | NCI-H226 lung 104% | NCI-H322M lung 91.7% | HOP-62 NSCLC 94.4% | NCI-H460 lung 50.5% | HOP-92 NSCLC 79.8% | A549/ATCC NSCLC 86.1% | 786-0 renal 105% | COLO 205 colon 93%

O=C1NC(=O)c2c1c1c3ccccc3[nH]c1c1oc3ccc(F)cc3c21
inactive: NCI-H23 lung 61.9% | NCI-H226 lung 54% | NCI-H322M lung 50.7% | HOP-62 NSCLC 64.8% | NCI-H460 lung 52.9% | HOP-92 NSCLC 70.1% | NCI-H522 lung 50.4% | A549/ATCC NSCLC 86% | 786-0 renal 90.3% | COLO 205 colon 79.4%

C=C(C)[C@@H]1CC[C@]2(CO)CC[C@]3(C)[C@H](CC[C@@H]4[C@@]5(C)CCC(NCCc6ccc(O)cc6)C(C)(C)[C@@H]5CC[C@]43C)[C@@H]12 (some centres not stated)
active: NCI-H23 lung -86.6% | NCI-H322M lung -76.5% | HOP-62 NSCLC -77.5% | NCI-H460 lung -89.5% | HOP-92 NSCLC -93.2% | NCI-H522 lung -81.3% | A549/ATCC NSCLC -87.1% | 786-0 renal -92.7% | COLO 205 colon -76.4%
inactive: NCI-H226 lung 66.8%

C=CCOC(=O)C1=C(C)NC(=O)NC1c1c(Cl)n(C)c2ccccc12 (configuration not stated)
inactive: NCI-H23 lung 88.3% | NCI-H226 lung 97.8% | NCI-H322M lung 96.9% | HOP-62 NSCLC 92.9% | NCI-H460 lung 106% | HOP-92 NSCLC 55.3% | A549/ATCC NSCLC 103% | 786-0 renal 91.3% | COLO 205 colon 111%
